The test system of this assay is PXR homodimer (NR concentration 270 nM). Briefly: PBM binding z-score (relative to random genomic background probes); higher = stronger binding; sequences stand for … in GC…GCGATTGACAGCGTAGAATGAAGG
In a few lines:
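Regression normalization was applied to scanned fluorescence from custom Agilent 4×180K protein-binding microarrays. Before scanning, arrays were incubated 1 h with ligand-free nuclear receptor dimers, and binding was detected with antibodies against each partner (one per run). Binding z-scores use the random background probes as reference.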
As for CTACCAAAGTGAACAAGGTCGTTGATTACTATTC, the PBM binding z-score is 1.48.
Sequence GCTAGTTGCTCAGTAAAAGGTCACACACCGGTCG registered a PBM binding z-score of 0.686.
The sequence TCTCGGGGGACACGAAAGGTCAGAGCTCGACATC came in with a PBM binding z-score of 1.76.
Sequence AGTCAAAGTTCATCTAGGTAACGTAAGATATGCT returned a PBM binding z-score of 7.49.
As for ATATGTAGGTCACATCCGGGTCATTCAGGCTATG, the figure is 2.96; as for AGAATGAGGTTAAGAGCAGGGAAACAGAATACAT, 0.121.
Regarding GCTTACGGGTCAAAGGTTATAGCCTGAATAGAAT, the PBM binding z-score was found to be 0.103.
For CAAGCTAGGTCACGAAAGGTCAAAGTCGAATGAC the value was 3.04; for TAGCCTATGTCATGGGCCAGTATACCACGCGAAC, -0.151; for CGTCCAAGGTCAGCAGGTCAGTGACAGCGACGTG, 0.701.
As for TCATATAGGTAAAGGTGAAAGTGGAACGATATGA, the figure is 0.224.
The sequence ATCTCAAGGTAACCAAGTTCAGTGAATGCCGAAC yielded a PBM binding z-score of 3.
For CCTTACGGGTCAAGGTGATAGCACGGGTGGTACG the value was -0.103.
As for ACAGACAGGTGAGTGAAGGTATCTCAGCTGGACG, the figure is -0.293; as for CAAACTAGGTCAAAGGTCCAAGTCGAGCCAACCA, 0.0421.
As for ATATGTAGGTTAAGGGTCAGTCAGGTTGGTTCGC, the figure is 2.03; as for TCTGCTAGGTCAGTTGTTCAGCTAACGAGCTGCC, -1.04; as for AGTCAAAGTTCAGGAGGAGGTAACGTAAAGCACG, 1.96.
As to CCTTGCAGGCCAATCTGGGTCACTCAAGGCTTGA, the PBM binding z-score is -0.543.
For AGAACGAAGGCAATGAGTTGATAGCACGGGTGGC the value was -0.132; for AGTCAAAGTTCACTAGGTAACGTGAGATTCAGCT, 1.97.
As for GTACCAAGGTGAATTGGTCGTTGATGAGTAGGCG, the figure is -0.573.

Source of the values: the supplement of paper PMC6555819.
